Records with an inconclusive call do not appear. A call without a number means that no potency is given here. The source made the active and inactive calls. The call rests on the fitted dose curve.
Experiment: Primary qHTS for Huh7 cytotoxicity: counterscreen for inhibitors of MERS-S pseudotyped particle cell entry (AID 1479147)

| SMILES | Potency | outcome |
| --- | --- | --- |
| Cc1cn([C@H]2C[C@H](N=[N+]=[N-])[C@@H](CO)O2)c(=O)[nH]c1=O | inactive | – |
| CCCCc1ncc(/C=C(\Cc2cccs2)C(=O)O)n1Cc1ccc(C(=O)O)cc1 | inactive | – |
| COc1cc2nc(N(C)CCCNC(=O)C3CCCO3)nc(N)c2cc1OC (stereo not drawn) | inactive | – |
| COc1cc2nc(N3CCN(C(=O)c4ccco4)CC3)nc(N)c2cc1OC | inactive | – |
| Cc1nc2n(c(=O)c1CCN1CCC(c3noc4cc(F)ccc34)CC1)CCC[C@H]2O | inactive | – |
| CN1CCC(=C2c3ccccc3C=Cc3ccccc32)CC1 | inactive | – |
| COC(=O)N[C@H](C(=O)N[C@@H](Cc1ccccc1)[C@@H](O)CN(Cc1ccc(-c2ccccn2)cc1)NC(=O)[C@@H](NC(=O)OC)C(C)(C)C)C(C)(C)C | inactive | – |
| OCCOCCN1CCN(C(c2ccccc2)c2ccc(Cl)cc2)CC1 (stereo not drawn) | inactive | – |
| O=C1Nc2ccc(Cl)cc2[C@@](C#CC2CC2)(C(F)(F)F)O1 | inactive | – |
| CN1CCC[C@@H]1Cc1c[nH]c2ccc(CCS(=O)(=O)c3ccccc3)cc12 | inactive | – |
| CCCCc1nc(Cl)c(CO)n1Cc1ccc(-c2ccccc2-c2nn[nH]n2)cc1 | inactive | – |
| CN(C)CCC=C1c2ccccc2CCc2ccccc21 | inactive | – |
| CNCCCN1c2ccccc2CCc2ccccc21 | inactive | – |
| COc1ccc(-c2cc(=S)ss2)cc1 | inactive | – |
| Cc1cccc(Nc2ccccc2C(=O)O)c1C | inactive | – |
| Cc1ccc(O)c([C@H](CCN(C(C)C)C(C)C)c2ccccc2)c1 | inactive | – |
| Cc1[nH]cnc1CN1CCc2c(c3ccccc3n2C)C1=O | inactive | – |
| CN(C)CCOC(C)(c1ccccc1)c1ccccn1 (stereo not drawn) | inactive | – |
| Cc1ccccc1C(OCCN(C)C)c1ccccc1 (stereo not drawn) | inactive | – |
| CC1(C)S[C@@H]2[C@H](NC(=O)[C@H](N)c3ccccc3)C(=O)N2[C@H]1C(=O)O | inactive | – |
| CCCN(CCc1cccs1)[C@H]1CCc2c(O)cccc2C1 | inactive | – |
| CCN(CCO)CCCC(C)Nc1ccnc2cc(Cl)ccc12 (stereo not drawn) | – | inactive [at 5.34 µM] |
| CC(CN(C)C)CN1c2ccccc2CCc2ccccc21 (stereo not drawn) | inactive | – |
| O=C(c1ccccc1)c1ccc2n1CCC2C(=O)O (stereo not drawn) | inactive | – |

| SMILES | Potency | outcome |
| --- | --- | --- |
| O=C1N=C(O)CN1/N=C/c1ccc(-c2ccc([N+](=O)[O-])cc2)o1 | inactive | – |
| C#C[C@]1(O)CC[C@H]2[C@@H]3CCC4=Cc5oncc5C[C@]4(C)[C@H]3CC[C@@]21C | inactive | – |
| O=C1CCc2ccc(OCCCCN3CCN(c4cccc(Cl)c4Cl)CC3)cc2N1 | inactive | – |
| CN1CCN(C2=Nc3ccccc3Oc3ccc(Cl)cc32)CC1 | inactive | – |
| CC(C)C(=O)Nc1ccc([N+](=O)[O-])c(C(F)(F)F)c1 | inactive | – |
| CCC1C(=O)OCC1Cc1cncn1C (stereo not drawn) | inactive | – |
| CN(C)CCCN1c2ccccc2Sc2ccc(Cl)cc21 | inactive | – |
| CC(C)(C(=O)O)c1ccc(C(O)CCCN2CCC(C(O)(c3ccccc3)c3ccccc3)CC2)cc1 (stereo not drawn) | inactive | – |
| CN(C)CC/C=C1\c2ccccc2COc2ccccc21 | inactive | – |
| COC(=O)C1=C(C)NC(C)=C(C(=O)OCCN(C)Cc2ccccc2)C1c1cccc([N+](=O)[O-])c1 (stereo not drawn) | inactive | – |
| C=C(c1ccc(C(=O)O)cc1)c1cc2c(cc1C)C(C)(C)CCC2(C)C | inactive | – |
| Fc1ccc([C@@H]2CCNC[C@H]2COc2ccc3c(c2)OCO3)cc1 | inactive | – |
| O=C1CCc2cc(OCCCCc3nnnn3C3CCCCC3)ccc2N1 | inactive | – |
| COc1cc2c(cc1OC)C(=O)C(CC1CCN(Cc3ccccc3)CC1)C2 (stereo not drawn) | inactive | – |
| CC(c1cc2ccccc2s1)N(O)C(N)=O (stereo not drawn) | inactive | – |
| OCCN1C[C@H](O)[C@@H](O)[C@H](O)[C@H]1CO | inactive | – |
| C[C@H]1c2cccc(O)c2C(O)=C2C(=O)[C@]3(O)C(O)=C(C(N)=O)C(=O)[C@@H](N(C)C)[C@@H]3[C@@H](O)[C@@H]21 | inactive | – |
| Cc1ccc(C(=O)c2cc(O)c(O)c([N+](=O)[O-])c2)cc1 | inactive | – |
| CCCCc1oc2ccccc2c1C(=O)c1cc(I)c(OCCN(CC)CC)c(I)c1 | inactive | – |
| Nc1ccc(O)c(C(=O)O)c1 | inactive | – |
| CC/C(=C(\c1ccccc1)c1ccc(OCCN(C)C)cc1)c1ccccc1 | inactive | – |
| O=C1[C@H](CC[C@H](O)c2ccc(F)cc2)[C@@H](c2ccc(O)cc2)N1c1ccc(F)cc1 | inactive | – |
| COCCCC/C(=N\OCCN)c1ccc(C(F)(F)F)cc1 | inactive | – |
| COc1ccc2nc(S(=O)Cc3ncc(C)c(OC)c3C)[nH]c2c1 (stereo not drawn) | inactive | – |

Reference: PubChem BioAssay (NCATS)
